Test results taken from PubChem BioAssay (NCI).
The panel holds about 83,000 compounds, 20% with a hit somewhere; the sample as a whole holds those more often.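 Each cell line was grown in a 96-well plate and treated with one concentration of compound for 48 hours. Values below 10 were considered active.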 A number with no mark means an inactive call. Active and inactive are the calls of the source.

Columns and labels:
Test in all cases: NCI-60 one-dose screen, 48 h (100 = growth as untreated, 0 = no growth, -100 = all killed)
Settings in all cases: 10 µM unless noted
SK-MEL-2 melanoma = system: SK-MEL-2 melanoma
EKVX NSCLC = system: EKVX NSCLC
SN12C renal = system: SN12C renal
UO-31 renal = system: UO-31 renal
TK-10 renal = system: TK-10 renal
ACHN renal = system: ACHN renal
CAKI-1 renal = system: CAKI-1 renal
A498 renal = system: A498 renal
CCRF-CEM leukemia = system: CCRF-CEM leukemia
MOLT-4 leukemia = system: MOLT-4 leukemia
SR leukemia = system: SR leukemia
RPMI-8226 leukemia = system: RPMI-8226 leukemia
OVCAR-8 ovarian = system: OVCAR-8 ovarian
OVCAR-5 ovarian = system: OVCAR-5 ovarian
OVCAR-4 ovarian = system: OVCAR-4 ovarian
SK-OV-3 ovarian = system: SK-OV-3 ovarian
IGROV1 ovarian = system: IGROV1 ovarian
OVCAR-3 ovarian = system: OVCAR-3 ovarian
HS 578T breast = system: HS 578T breast
NCI/ADR-RES ovarian = system: NCI/ADR-RES ovarian

Compound | growth (SK-MEL-2 melanoma) | growth (EKVX NSCLC) | growth (SN12C renal) | growth (UO-31 renal) | growth (TK-10 renal) | growth (ACHN renal) | growth (CAKI-1 renal) | growth (A498 renal) | growth (CCRF-CEM leukemia) | growth (MOLT-4 leukemia) | growth (SR leukemia) | growth (RPMI-8226 leukemia) | growth (OVCAR-8 ovarian) | growth (OVCAR-5 ovarian) | growth (OVCAR-4 ovarian) | growth (SK-OV-3 ovarian) | growth (IGROV1 ovarian) | growth (OVCAR-3 ovarian) | growth (HS 578T breast) | growth (NCI/ADR-RES ovarian)
CCN1CCN(C(=O)[C@]23CC[C@@H](C)[C@H](C)[C@@H]2C2=CC[C@@H]4[C@@]5(C)C/C(=C/c6cccnc6)C(=O)C(C)(C)[C@@H]5CC[C@@]4(C)[C@]2(C)CC3)CC1 | 28.3% | 41.5% | 29.6% | 10.5% | 43.1% | 20.7% | 39.8% | 43.8% | 8.77% (active) | 2.7% (active) | -4.44% (active) | -15.2% (active) | 32.6% | 56.7% | 26.7% | 54.3% | 50.9% | 25.9% | 25.2% | 26.7%
O=[N+]([O-])c1ccc(-c2cn3nc(-c4c[nH]c5ccccc45)sc3n2)cc1 | 109% | 91.2% | 91.9% | 72.8% | 102% | 96.8% | 91% | 85.9% | 90.2% | 88.6% | 92.2% | 93.1% | 104% | 96.9% | 88% | 88.3% | 89% | 109% | 99.9% | 99.3%
Cc1ccc(NC(=O)Cn2c(Br)nc3c2c(=O)n(C)c(=O)n3C)cc1 | 84.9% | 55.5% | -30% (active) | 14.1% | 9.94% (active) | -66.6% (active) | 53% | -6.02% (active) | 40.7% | 58.8% | 12% | 38.5% | 28.4% | 27.9% | -44.9% (active) | 5.9% (active) | 33.1% | -19.8% (active) | – | 4.04% (active)
CN(C)CCCNC(=O)c1cncnc1Nc1ccc(OCc2cccc(F)c2)c(Cl)c1 | -35.7% (active) | 62.8% | 28.7% | -4.99% (active) | -71.7% (active) | -36.8% (active) | -19.3% (active) | -8.81% (active) | -34.2% (active) | -40.9% (active) | -48.5% (active) | -14.6% (active) | 1.06% (active) | 36.1% | 25.7% | -24% (active) | 1.4% (active) | 6.33% (active) | -30% (active) | 43.3%
C#CCOc1cccc(-c2ncnc3cc(NC(=O)C=C)ccc23)c1 | 46.7% | 72.2% | 15% | 15% | 13.8% | 25.5% | 15.9% | 44.5% | 8.7% (active) | 30.8% | 5.05% (active) | 21.1% | 38.3% | 38.5% | 70.9% | 79.9% | 33.5% | 28.6% | 24.6% | 53.5%
CCCCNc1cc(-c2cn[nH]c2-c2cc(C)cc(OC)c2)nc(-c2cccnc2)n1 | 115% | 88.3% | 95.3% | 62.3% | 97.2% | 96.7% | 66.2% | 64.4% | 84.7% | 82.6% | 60.1% | 83.1% | 80.2% | 85.3% | 73.8% | 97.1% | 115% | 98.8% | 97.6% | 89.8%
[2H]C([2H])([2H])Oc1ccc(F)cc1/C=C/C(=O)/C=C(O)/C=C/c1cc(F)ccc1OC([2H])([2H])[2H] | 98.2% | 107% | 90.7% | 91.5% | 121% | 106% | 93.6% | 99.4% | 86.9% | 75.1% | 69.4% | 90% | 88.8% | 111% | 84.3% | 104% | 105% | 95.6% | – | 89.9%
Cc1cn(-c2cc(NC(=O)c3cncc(C#Cc4c(N)ncc5ccc(F)cc45)c3)cc(C(F)(F)F)c2)cn1 | 11.4% | 73.4% | 54.5% | 27.4% | 84.3% | 60.6% | 72.1% | 84% | 39.6% | 35.6% | 51.4% | 55.1% | 65.2% | 46.2% | 79.6% | 87.6% | 32.9% | 84.5% | – | 79.1%
CCCCNC(=O)c1cc([N+](=O)[O-])cc(C2CCCCC2)c1O | 19.5% | 33.6% | 31.9% | 24.8% | 49.1% | 61.5% | 35.3% | 21.5% | 36.5% | 27.1% | 84.1% | 17% | 43.9% | 78.6% | 14.3% | 40.3% | 43.2% | 23.1% | 48.3% | 49.6%
CC1=CC(c2ccco2)=C2C(N)=NNC2N1 (centres undefined) | 108% | 96.9% | 89.9% | 80.9% | 111% | 90.8% | 82.6% | 86.3% | 101% | 103% | 94.2% | 106% | 97.7% | 87.7% | 92.6% | 101% | 86.9% | 104% | – | 98.9%
C=C1C(=O)O[C@H]2[C@H]1CC/C(CNC(=O)c1c[nH]c3ccc(F)cc13)=C\CC[C@@]1(C)O[C@@H]21 | 45.1% | 60.3% | 47.5% | -79.2% (active) | -51.7% (active) | -18% (active) | 16.2% | 15.4% | -21% (active) | -39.7% (active) | -28.2% (active) | -20.8% (active) | -33.3% (active) | 19.6% | 49% | 81.7% | 41.7% | -36.7% (active) | 44% | 56.3%
O=C1/C(=C/c2ccccn2)NC(=S)N1c1ccccc1Cl | 119% | 75% | 58.1% | 36.4% | 79.9% | 53.3% | 66% | 89.5% | 9.35% (active) | 33.4% | 19.3% | 52.8% | 30.4% | 68.4% | 34.9% | 111% | 46.1% | 53.7% | – | 50.8%
N#Cc1c(Nc2ccc(N3CCOCC3)cc2)nc(SCC(=O)c2ccc(Br)cc2)nc1-c1ccccc1 | 94.4% | 100% | 104% | 87.3% | 96.6% | 109% | 99.7% | 105% | 125% | 99.2% | 101% | 111% | 101% | 95.6% | 105% | 95% | 107% | 105% | – | 103%
O=C(/C=C/C12c3ccccc3C(c3ccccc31)C1C(=O)NC(=O)C12)c1ccc(Br)cc1 (centres undefined) | 52.2% | 60.2% | 46.2% | 41.4% | 61.2% | 66.2% | 56.4% | 60.2% | -3.91% (active) | 3.02% (active) | 14.4% | -10.7% (active) | 19.6% | 59.6% | 63.9% | 72.5% | 48% | 13% | 45.2% | 45.1%
COc1cc(-c2nc3sccn3c2-c2ccnc(NCCNS(=O)(=O)c3ccc(Cl)cc3)n2)ccc1F | 12.6% | 48.8% | 37.4% | 6.85% (active) | 55.1% | 20.4% | 19.6% | 52.8% | 6.78% (active) | -3.87% (active) | 34.5% | -18.9% (active) | 12.3% | 112% | 21.3% | 54.4% | 41.8% | 43.1% | 49.5% | 13.7%
